Experimental data: ChEMBL document CHEMBL3433997, “St. Jude Leishmania screening dataset” (2016)

Assays:
Format in all cases: functional
[1] = biological target: Solute carrier family 2, facilitated glucose transporter member 1 (Homo sapiens) (UniProt P11166); assay: ST_JUDE_LEISH: Cytotoxicity at 2uM final concentration against transgenic Leishmania Mexicana promastigotes LmGLUT1 that are glucose transport deficient and complemented with the human glucose transporter GLUT1. Activity is measured by DNA content using SYBR green in vitro
[2] = biological target: Hexose transporter 1 (Plasmodium falciparum) (UniProt O97467); assay: ST_JUDE_LEISH: Cytotoxicity at 2uM final concentration against transgenic Leishmania Mexicana promastigotes LmPfHT that are glucose transport deficient and complemented with the Plasmodium falciparum hexose transporter. Activity is measured by DNA content using SYBR green in vitro
[3] = biological target: Glucose transporter (Leishmania mexicana) (UniProt O61059); assay: ST_JUDE_LEISH: Cytotoxicity at 2uM final concentration against transgenic Leishmania Mexicana promastigotes LmGT2 that are glucose transport deficient and complemented with the L. Mexicana glucose transporter 2. Activity is measured by DNA content using SYBR green in vitro

Sequence of Solute carrier family 2, facilitated glucose transporter member 1 (Homo sapiens) (P11166 whole entry): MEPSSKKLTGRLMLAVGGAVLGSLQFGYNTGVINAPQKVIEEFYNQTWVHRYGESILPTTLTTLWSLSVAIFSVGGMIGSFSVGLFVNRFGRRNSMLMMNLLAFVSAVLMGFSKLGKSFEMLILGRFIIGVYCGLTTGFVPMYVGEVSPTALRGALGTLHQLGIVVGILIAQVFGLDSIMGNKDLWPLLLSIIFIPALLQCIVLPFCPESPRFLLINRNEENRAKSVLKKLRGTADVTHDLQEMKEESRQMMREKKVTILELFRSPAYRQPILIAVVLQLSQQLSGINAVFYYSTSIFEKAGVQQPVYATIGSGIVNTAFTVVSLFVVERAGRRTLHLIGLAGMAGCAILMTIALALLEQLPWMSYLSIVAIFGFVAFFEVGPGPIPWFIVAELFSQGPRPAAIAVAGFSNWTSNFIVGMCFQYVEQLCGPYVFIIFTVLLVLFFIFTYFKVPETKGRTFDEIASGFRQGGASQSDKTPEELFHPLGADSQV

Row | Structure (SMILES) | inhibition [1] | inhibition [2] | inhibition [3]
1 | CS(=O)(=O)Cc1ccc(Nc2nccc(-c3c(-c4cccc(NC(=O)c5c(F)cccc5F)c4)nn4ccccc34)n2)cc1 | 38.6% | 18.8% | 9.09%
2 | Cc1cccc2nc(-c3cccc(-c4cccc(NC(=O)Nc5ccc(Cl)cc5)c4)c3)[nH]c12 | -3.06% | -0.68% | -1.91%
3 | O=C(Cc1c[nH]cn1)Nc1ccc(-c2ccc(-c3nc4cc(C(F)(F)F)ccc4[nH]3)s2)cc1 | -0.37% | -0.36% | -0.01%
4 | Nc1nc(N)c2c(Oc3cccc(Cl)c3)cccc2n1 | 1.52% | 1.79% | -1.1%
5 | COc1cc(F)c2ncc(Cl)c(C(O)CN3CCC(NC(=O)c4ccc5c(n4)NC(=O)CO5)CC3)c2c1 (stereo unspecified) | 1.02% | 0.57% | -1.35%
6 | Cc1cc(N2CCCC2)nc(Nc2ccc(NC(=O)CC(C)C)cc2)n1 | 1% | 3.11% | 2.23%
7 | COc1ccc(-c2ccc(S(=O)(=O)Nc3cc4c(cc3OC(C)C)CCN(C)CC4)cc2)cc1 | 1.81% | 2.48% | 1.21%
8 | Cc1ccc(-n2c(Cc3cccc4ccccc34)nnc2SCCC#N)c(C)c1 | 5.99% | 5.29% | 8.9%
9 | O=C(/C=C/c1ccc(Cl)c(Cl)c1)N1CCN(C(=O)Nc2ccc(F)c(Cl)c2)CC1 | 9.87% | 8.92% | 11.1%
10 | O=C(N[C@H]1CCN(Cc2ccc(OCCN3CCCC3)c3ccccc23)C1)c1ccc(Cl)c(Cl)c1 | 1.59% | 2.72% | -2.78%
11 | COc1ccc(CNCc2cccc(-c3cccc(-c4nc5cccc(C)c5[nH]4)c3)c2)cc1 | 9.14% | 8.38% | 7.72%
12 | COc1cc(Nc2nccc(NCC(O)c3ccc(C(F)(F)F)cc3)n2)cc(OC)c1OC (stereo unspecified) | 1.6% | 2.84% | 2.81%
13 | O=C(NCc1ccc(F)cc1)Nc1ccc(-c2cccc(-c3nc4cc(F)ccc4[nH]3)c2)cc1 | 7.44% | 6.92% | -1%
14 | CCN(c1ccc(O)c(CN2CCCCC2)c1)c1ccc([N+](=O)[O-])cn1 | 2.79% | 1.08% | 0.72%
15 | Cc1cc(N[C@@H](CC(C)C)C(=O)Nc2ccccc2)nc(NCCc2ccc(F)cc2)n1 | 4.85% | 1.97% | 1.72%
16 | N=C1N=C(N)NC2(CCCCC2)N1OCC1CCCCC1 | -0.96% | -0.44% | -1.26%
17 | CC(C)(C)C1CC(=O)CC2C(=O)N(C3CCCCC3)C(=O)C21 (stereo unspecified) | 4.51% | 2.76% | 3.68%
18 | O=c1cc(NCCCNCc2ccc(Cl)c(Cl)c2)[nH]c2ccc(Cl)cc12 | 0.59% | 0.59% | -9.23%
19 | Clc1cccc(Cl)c1CCNCC1CCN(CC2CCCCC2)CC1 | 5.48% | 5.47% | 6.54%
20 | N#Cc1ccc(CNCCCCCCCNCc2ccc(-c3ccccc3)cc2)cc1 | 4.19% | 5.01% | 5.28%
21 | Cc1cc(N(C)CCN(C)C)nc(Nc2ccc(Cl)cc2)n1 | 5.23% | 5.67% | 7.48%
22 | CCCC(C)Nc1nc(C)cc(N[C@@H](CC(C)C)C(=O)NCCOc2ccccc2)n1 (stereo partly specified) | 21.4% | 17% | 16.7%
23 | COc1ccc(CCNCCCCNCCc2ccc(OC)c3ccccc23)c2ccccc12 | 64.4% | 55.5% | 102%
24 | O=C(N[C@@H](Cc1ccccc1)C(=O)NCCN1CCOCC1)c1ccc(O)c(-c2ccc(Cl)c(Cl)c2)c1 | 2.33% | 2.47% | 4.35%

Row | Structure (SMILES) | inhibition [1] | inhibition [2] | inhibition [3]
25 | O=C(N[C@@H](CC1CCCCC1)C(=O)NC1CC1)c1ccc(O)c(-c2cccc(C(F)(F)F)c2)c1 | 3.48% | 2.6% | 3.88%
26 | Oc1c(C(Nc2ccccn2)c2ccco2)cc(Cl)c2cccnc12 (stereo unspecified) | 0.55% | 1.24% | -1.1%
27 | Cc1cc(Nc2ccc(C(C)(C)C)cc2)c2[nH]ncc2n1 | 16.1% | 26.2% | 4.28%
28 | CCCNCc1ccc(-c2ccc(CN(C(=O)c3nn(-c4ccccc4)nc3C)C3CCOCC3)cc2)nc1 | -0.49% | -0.28% | -1.66%
29 | COc1ccccc1N1CCN(c2cccc3c2nc(-c2cncc(C#N)c2)n3CCNCc2ccccc2)CC1 | 9.96% | 7.58% | 6.47%
30 | COc1ccc2nccc(NC(=O)N3CCC(NCc4cc5ccccc5[nH]4)CC3)c2n1 | 13.2% | 16.9% | 2.89%
31 | O=C(Nc1cccc(-c2cc(-c3c(Cl)cccc3Cl)no2)c1)c1cnc2ccccc2c1 | 11.8% | 9.35% | 6.2%
32 | O=C(Nc1nc2cc(S(=O)(=O)NCCCN3CCOCC3)ccc2n1CCCn1ccnc1)c1ccc(Cl)cc1 | 5.51% | 5.43% | 4.2%
33 | CCOc1ccccc1NC(=O)Nc1ccc2c(c1)CCN(C1CCC1)CC2 | 9.64% | 6.1% | 10.2%
34 | O=C(Nc1ccc(Cl)cc1)N1CCN(C2CCCCC2)CC1 | 4.49% | 2.78% | 3.2%
35 | CC(C)c1ccc(CN2CCC(CNC(=O)c3cc(-c4cccc(C(F)(F)F)c4)cs3)C2)cc1 (stereo unspecified) | 1.18% | 1.74% | 3.79%
36 | Oc1ccc(CCNc2nc(NCc3ccccc3-c3ccc(C(F)(F)F)cc3)nc(N3CCCNCC3)n2)cc1 | 4.27% | 2.99% | 2.83%
37 | Cc1cccc2nc(-c3ccc(-c4ccc(NC(=O)NCc5cccc(F)c5)cc4)cc3)[nH]c12 | 11.4% | 12.2% | 10.3%
38 | COc1ccccc1NS(=O)(=O)c1cc(C(=O)Nc2ccc(N3CCOCC3)c(S(=O)(=O)Nc3ccccc3Cl)c2)ccc1Cl | 3.2% | 2.83% | 0.88%
39 | Cc1ccc(Cn2nc(Cl)c(N3CCNCC3)cc2=O)cc1NC(=O)Nc1ccc(-c2ccccc2)cc1 | 1.36% | 5.15% | 6.75%
40 | O=S(=O)(Nc1cccc(CCN2CCC(N3CCCCC3)CC2)c1)c1ccc(Oc2ccccc2)cc1 | 4.33% | 4.71% | 2.69%
41 | Cc1cc(NCCc2ccccc2)nc(NC(=N)Nc2cccc(F)c2)n1 | 2.17% | 3.28% | -0.09%
42 | O=C(CCCC(=O)Nc1ccc(C2=NCCN2)cc1)Nc1ccc(C2=NCCN2)cc1 | 0.86% | 0.54% | -0.14%
43 | CCOC(=O)C1=C(C)NC(Cn2ccnc2)=C(C(=O)OCC)C1c1ccc(C(C)(C)C)cc1 (stereo unspecified) | 2.7% | 2.73% | 2.07%
44 | Cc1cc(NC2CCCC2)nc(Nc2ccc(F)cc2)n1 | 8.81% | 7.56% | 0.46%
45 | CC(C)NCc1ccc(-c2ccc(-c3nc4cc(C(F)(F)F)ccc4[nH]3)cc2)cc1 | 1.09% | -1.61% | 2.69%
46 | COc1ccc2nccc(N3C[C@H]4C[C@@H]3CN4CCNCc3ccc4c(n3)NC(=O)CS4)c2n1 | -0.98% | 0.1% | -1.32%
47 | Cc1ccccc1C1CCN(C2CCC(NC(=O)c3ccc(-c4ccccc4F)o3)CC2)CC1 (stereo unspecified) | 3.69% | 2.49% | 1.85%
48 | Cc1cnn(-c2cccc(C(=O)NC3CCC(CCN4CCc5ccc(C#N)cc5CC4)CC3)c2)c1 (stereo unspecified) | 1.35% | 6.24% | -0.22%

Row | Structure (SMILES) | inhibition [1] | inhibition [2] | inhibition [3]
49 | O=C(COc1ccccc1)N(Cc1ccc(-c2ccc(CNC3Cc4ccccc4C3)cc2)cc1)C1CCNCC1 | 2.8% | 2.48% | 2.61%
50 | Cc1cnc(NCC2CCCCC2)nc1N[C@@H](CC(C)C)C(=O)Nc1ccccc1 | 2.17% | 1.5% | 0.65%
51 | FC(F)(F)COc1ccc(CCNCCCCNCCc2ccc(OCC(F)(F)F)c3ccccc23)c2ccccc12 | -0.09% | 12.3% | 1.09%
52 | CN(C)S(=O)(=O)c1ccc(N2C(=O)C3C(C2=O)C2(c4ccccc4)C(=O)C3(c3ccccc3)C(c3ccccc3)=C2c2ccccc2)cc1 (stereo unspecified) | -0.75% | -2.18% | -2.57%
53 | Cc1cccc2nc(-c3ccc(-c4cccc(C(=O)NCCN5CCCC5)c4)s3)[nH]c12 | 10.1% | 10.7% | 9.13%
54 | O=C(NCCN1CCCCC1)c1ccc(CNC(=O)c2ccc(O)c(-c3ccc(Cl)c(Cl)c3)c2)cc1 | 0.15% | 0.04% | -0.59%
55 | CCOc1ccc(-c2nc(NC(=O)Cc3cccc(OC)c3)sc2C)cc1 | 5.17% | 7.92% | -0.61%
56 | Fc1cccc(C=NN=c2cc[nH]c3ccc(C(F)(F)F)cc23)c1 | 9.27% | 8.79% | 5.06%
57 | COc1cc(CC2c3cc(O)c(Cl)cc3CCN2C)c(OC)cc1C (stereo unspecified) | 3.63% | 4.4% | 5.31%
58 | CN1CCN(c2ccc(Nc3ccnc4ccc(-c5ccccc5)cc34)cc2)CC1 | 1.32% | 1.83% | -1.67%
59 | CCNc1cc(C(=O)N[C@@H](Cc2ccccc2)[C@H](O)CNC(C)CC(C)C)c(F)c(N2CCCCS2(=O)=O)c1 (stereo partly specified) | 2.89% | 3.43% | 2.55%
60 | Oc1ccc(CCNc2nc(N/N=C/c3ccc(Cl)cc3)nc(N3CCNCC3)n2)cc1 | -0.62% | 1.75% | 0.33%
61 | COc1cccc(NC(=O)Cn2c(C)c(C#N)c3ccccc32)c1 | 3.53% | 5% | 3.36%
62 | CCCCCCCc1c(C)nc2c(OC)cccc2c1O | 5.31% | 8.11% | -0.9%
63 | Cc1cnc(C(=O)Nc2ccc(-c3cccc(-c4nc5ccccc5[nH]4)c3)cc2)cn1 | 2.19% | 1.94% | -0.57%
64 | COc1ccc(C=NN=c2cc(C)[nH]c3ccccc23)cc1OC | 7.8% | 9.53% | 2.8%
65 | COc1ccc(Nc2nccc(N3CCC(NC(=O)c4cc5ccccc5s4)C3)n2)cc1 (stereo unspecified) | -3.12% | 1.28% | -1.61%
66 | COc1cc(CNc2ncc(-c3ccsc3)c(-c3nccs3)n2)cc(OC)c1 | 1.79% | 1.49% | -0.78%
67 | CN(CCN1CCC(c2c[nH]c3ccccc23)CC1)C(=O)OCCCCCNC(=O)/C=C/c1ccc(Cl)c(Cl)c1 | 9.15% | 10.3% | 8.82%
68 | COc1cccc(-c2ccc3ccnc(N)c3c2)c1 | 4.14% | 4.24% | 2.03%
69 | N#Cc1ccc2c(c1)CN(CCC1CCC(NC(=O)c3cc4ccccc4cc3N)CC1)CC2 (stereo unspecified) | 5.84% | 5.45% | 3.13%
70 | COCCNCc1cccc(-c2ccc3c(Nc4ccc(Oc5cccnc5)cc4)ccnc3c2)c1 | 1.93% | 2.56% | 2.93%
71 | O=C(NCC1COc2ccccc2O1)c1cnc2c(c1)nc(-c1c[nH]c(-c3ccccc3)n1)n2CCSCc1c(F)cccc1Cl (stereo unspecified) | 4.51% | 3.79% | 3.91%
72 | CN(C)CCCN(C)C(=O)c1cc2cc(-c3ccccc3)ccc2n1S(=O)(=O)c1ccccc1 | 5.31% | -2.36% | -0.41%
